Results published in PubChem BioAssay AID1159580 (chemical genetic matrix, 2015).
The campaign covered roughly 5,500 compounds. About 2,000 (36%) were called active. Inconclusive results (about 18%) are left out. No stated cut-off is given here; in the data, active means normalized growth mostly below about 0.91 (no sharp cut-off); inconclusive means no clear call, values can overlap the other calls; inactive means mostly above about 0.92. This is one part of the list.

Assay: chemical genetic growth profiling, strain panel (AID 1159580);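 further: tested at 20 µM; growth read once vehicle control cultures reached saturation at 30 °C; 1 = growth at the plate median or of vehicle wells; lower values mean less growth of the strain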
Details: S. cerevisiae deletion strains, growth OD
[1] = locus YDL101C, strain DUN1, active compounds read low
[2] = locus YHR030C, strain SLT2, active compounds read low
[3] = locus YAL013W, strain DEP1, active compounds read low
[4] = locus YBR229C, strain ROT2, active compounds read low
[5] = locus YDL134C, strain PPH21, active compounds read low
[6] = locus YDR150W, strain NUM1, active compounds read low
[7] = locus YEL061C, strain CIN8, active compounds read low
[8] = locus YGR078C, strain PAC10, active compounds read low
[9] = locus YHR087W, strain rtc3, active compounds read low
[10] = locus YJR043C, strain POL32, active compounds read low
[11] = locus YJR075W, strain HOC1, active compounds read low
[12] = locus YKL190W, strain CNB1, active compounds read low
[13] = locus YLR039C, strain RIC1, active compounds read low
[14] = locus YLR058C, strain SHM2 (second series), active compounds read low
[15] = locus YLR085C, strain ARP6, active compounds read low
[16] = locus YLR262C, strain YPT6, active compounds read low
[17] = locus YML094W, strain GIM5, active compounds read low
[18] = locus YMR219W, strain ESC1, active compounds read low
[19] = locus YMR263W, strain SAP30, active compounds read low
[20] = locus YNL128W, strain TEP1, active compounds read low
[21] = locus YNL153C, strain GIM3, active compounds read low
[22] = locus YNL298W, strain CLA4 (second series), active compounds read low
[23] = locus YNL322C, strain KRE1, active compounds read low
[24] = locus YNR030W, strain Alg12, active compounds read low
[25] = locus YOL006C, strain TOP1, active compounds read low
[26] = locus YPL055C, strain LGE1, active compounds read low
[27] = locus YPL241C, strain CIN2, active compounds read low
[28] = locus YPR135W, strain CTF4, active compounds read low

Measured: normalized growth

CSc1nc(Sc2n[nH]c(-c3ccccc3)n2)cc(Sc2n[nH]c(-c3ccccc3)n2)n1
inactive: locus YAR019C, strain CDC15, active compounds read low 1.01 | locus YBL105C, strain PKC1, active compounds read low 0.99 | locus YBR135W, strain CKS1, active compounds read low 0.999 | locus YBR136W, strain MEC1, active compounds read low 1 | locus YBR160W, strain CDC28, active compounds read low 1 | locus YDL017W, strain CDC7, active compounds read low 0.995 | locus YDL028C, strain MPS1, active compounds read low 1.03 | [1] 0.991 | locus YDL108W, strain KIN28, active compounds read low 1.01 | locus YDL132W, strain cdc53, active compounds read low 0.995 | locus YDL214C, strain PRR2, active compounds read low 1.01 | locus YDR052C, strain DBF4, active compounds read low 0.995 | locus YDR054C, strain cdc34, active compounds read low 0.984 | locus YDR226W, strain ADK1, active compounds read low 1.01 | locus YDR477W, strain SNF1, active compounds read low 1.01 | locus YER123W, strain YCK3, active compounds read low 1.03 | locus YER133W, strain GLC7, active compounds read low 1 | locus YFL009W, strain cdc4, active compounds read low 1 | locus YFL029C, strain CAK1, active compounds read low 1.02 | locus YFR003C, strain YPI1, active compounds read low 0.99 | locus YFR019W, strain FAB1, active compounds read low 1 | locus YFR028C, strain CDC14, active compounds read low 1.01 | locus YGR040W, strain KSS1, active compounds read low 1.02 | locus YGR052W, strain FMP48, active compounds read low 1 | locus YGR092W, strain DBF2, active compounds read low 1.01 | [2] 1.13 | locus YHR079C, strain IRE1, active compounds read low 0.928 | locus YHR082C, strain KSP1, active compounds read low 1.22 | locus YHR205W, strain SCH9, active compounds read low 1 | locus YIL147C, strain SLN1, active compounds read low 1.01 | locus YJL095W, strain BCK1, active compounds read low 0.875 | locus YJL128C, strain PBS2, active compounds read low 0.978 | locus YJL157C, strain FAR1, active compounds read low 1.02 | locus YJR016C, strain ILV3, active compounds read low 1.01 | locus YJR066W, strain TOR1 (second series), active compounds read low 1.01 | locus YJR066W, strain TOR1, active compounds read low 1.2 | locus YKL048C, strain ELM1, active compounds read low 1.01 | locus YKL067W, strain YNK1, active compounds read low 1.01 | locus YKL101W, strain HSL1, active compounds read low 1.01 | locus YKL193C, strain SDS22, active compounds read low 1.02 | locus YKL203C, strain TOR2, active compounds read low 1.09 | locus YLR133W, strain CKI1, active compounds read low 1.01 | locus YLR403W, strain SFP1, active compounds read low 1.03 | locus YML070W, strain DAK1, active compounds read low 1.01 | locus YMR001C, strain CDC5, active compounds read low 1.01 | locus YMR205C, strain PFK2 (second series), active compounds read low 1.02 | locus YMR277W, strain FCP1, active compounds read low 1.02 | locus YNL006W, strain LST8, active compounds read low 1 | locus YNL020C, strain ARK1, active compounds read low 1.01 | locus YNL161W, strain CBK1, active compounds read low 1 | locus YNL183C, strain NPR1, active compounds read low 0.929 | locus YNL207W, strain RIO2, active compounds read low 1.01 | locus YNL222W, strain SSU72, active compounds read low 1.01 | locus YNL307C, strain MCK1 (second series), active compounds read low 1.01 | locus YOL078W, strain AVO1, active compounds read low 1.02 | locus YOL136C, strain PFK27, active compounds read low 1.03 | locus YOR061W, strain CKA2, active compounds read low 1.02 | locus YOR119C, strain RIO1, active compounds read low 1.05 | locus YOR231W, strain MKK1, active compounds read low 0.913 | locus YOR329C, strain SCD5, active compounds read low 1 | locus YPL031C, strain PHO85, active compounds read low 1.02 | locus YPL153C, strain RAD53, active compounds read low 1.01 | locus YPL204W, strain HRR25, active compounds read low 1.01 | locus YPL209C, strain IPL1, active compounds read low 0.998 | locus YPL256C, strain CLN2, active compounds read low 0.89 | locus YPR025C, strain CCL1, active compounds read low 1.01 | locus YPR106W, strain ISR1, active compounds read low 1 | locus YPR111W, strain DBF20, active compounds read low 1 | strain NNK1, active compounds read low 1.01 | strain TSCII, active compounds read low 1.01
active: locus YLR113W, strain HOG1, active compounds read low 0.855

S=c1nc(-c2ccccc2)[nH][nH]1
inactive: [3] 0.997 | [4] 1.01 | [1] 1.02 | [5] 0.979 | [6] 1.01 | [7] 0.992 | [8] 0.988 | locus YGR229C, strain SMI1, active compounds read low 0.994 | [2] 1.06 | [9] 1.01 | [10] 0.99 | [11] 0.982 | [12] 0.982 | [13] 1.02 | [14] 0.999 | [15] 1.03 | [16] 0.991 | [17] 1.11 | [18] 0.999 | [19] 0.998 | locus YMR307W, strain GAS1, active compounds read low 1.08 | [20] 0.985 | [21] 0.998 | [22] 0.992 | [23] 1 | [24] 1.01 | [25] 1.06 | [26] 1.03 | [27] 1.01 | [28] 1.02

O=c1nc(-c2ccccc2)nc(-c2ccccc2)[nH]1
inactive: [3] 0.985 | [4] 1 | locus YCL061C, strain MRC1, active compounds read low 0.999 | [1] 1.03 | [5] 0.955 | [6] 0.993 | [7] 0.97 | [8] 1 | [2] 0.972 | [9] 0.987 | [10] 0.986 | [11] 1 | [12] 0.96 | [13] 0.922 | [14] 0.993 | [15] 0.951 | [16] 0.902 | [17] 1.08 | [18] 1 | [19] 1.01 | [20] 0.968 | [21] 1.01 | [22] 0.944 | [23] 0.984 | [24] 0.989 | [25] 0.932 | [26] 1.01 | [27] 1.03 | [28] 0.991
